The record followed here is PubChem BioAssay AID624263 (National Center for Advancing Translational Sciences (NCATS), 2012).

Out of some 410,000 compounds screened, about 820 (0.2%) were called active. Entries that show only a call come without a potency. Inconclusive results (about 2%) are left out. Calls follow the shape of the dose curve; as a rule, active = well fitted activation curve with a large enough effect; inconclusive = small, poorly fitted or top-dose-only effect; inactive = flat fitted curve, though single readings scatter; cell line not stated here. The sample as a whole holds a higher share of actives than the screen did.
Potency is read from the fitted curve at half-maximal effect.

The nature of the test: A Quantitative High throughput Screen to Identify Chemical Modulators of PINK1 Expression. Also: nearly all actives have a fitted effect of over 65% in size. To be noted: PINK1 immunofluorescence, high-content cytometry, 24 h; series mostly up to 76.6 µM. An excerpt: The overall goal of this project is to develop new tools for understanding and treating the mitochondrial basis for neurodegenerative disease such as Parkinson's disease (PD). The PINK1 campaign was developed from recent data pointing towards mitochondrial dysfunction as a major contributor to dopaminergic neuron loss. The discovery of PINK1/Parkin mediated mitophagy has highlighted the potential for mitochondrial quality control as a novel target for therapeutic intervention. […] A second aim of this project is the development of chemical probes to study the mechanics of mitochondrial quality control. As the PINK1/Parkin mitophagy pathway is a relative recent discovery, no specific chemical probes are available that modulate the process. Presently, only crude tools that cause nonspecific mitochondrial damage are available. To advance the understanding of mitophagy, specific, well characterized chemicals that target various steps of mitophagy regulation need to be developed. New chemical probes may have the ability to dynamically manipulate mitophagy in model organisms such as rodents and zebrafish, advancing our understanding of the process in development and disease. This HTS campaign seeks to discover an activator of PINK1 expression by modulation at the level of post-translational processing.
The PINK1 assay determines the amount and localization of PINK1 protein in a cell using a combination of immunofluorescence and cell staining. The goal of the assay is to determine small molecules that can increase the expression of Pink1 on or inside the cell's mitochondria (ideally without mitochondrial depolarization) using a stable cell line. Since PINK1 protein is rapidly degraded in un-perturbed cells, compounds that induce the enhancement of PINK1 protein expression are identified by determining PINK1 immunofluorescence in conjunction with a mitochondrial, cell, and nuclear marker post fixation. To facilitate rapid high content screening, the primary assay is run in a decision-based HTS mode where compound titration data collected by laser-scanning microplate cytometers is processed and only promising compound series are passed off for high content drill down.
1 Add cells to black, clear-bottom, low-base 1536-well plates 6 uL (250 cells/well)
2 Incubate in TC incubator (12 hours)
3 Pin compounds or DMSO controls 23 nL (5 concentrations per compound set)
4 Dispense CCCP to control columns
5 Incubate in TC incubator 24 hours
6 Aspirate media and fix cells (5 uL of fixative containing nuclear dye)
7 Incubate 15 minutes at RT
8 Wash in PBSTween (12 uL/well)
9 Wash in PBSTriton (12 uL/well)
10 Aspirate wash and add Blocking buffer (4 uL/well)
12 Aspirate block and add primary antibodies 3.5 (uL/well)
13 Incubate 12 hours at 10 degrees C
14 Wash in PBSTween-20 two times (12 uL/well)
15 Aspirate wash and add secondary antibodies (12 uL/well)
17 Wash in PBSTween (12 uL/well)
18 Wash in PBSTween with cell stain (12 uL/well)
19 Read plates on Acumen EX3 and determine Wells2Cells coordinates
Regarding `CC1(C(=O)NCCc2c[nH]c3ccccc23)C=CC2(CCCCC2)N1C(=O)c1ccccc1` (stereo unspecified), the Potency entry was “inactive”.
The value for `O=C(Nc1ncc([N+](=O)[O-])s1)C1COc2ccccc2O1` (stereo unspecified) was 44.7 µM (active); that for `COc1ccc2c(c1)CCc1cnc(-n3ncc(C(=O)NCCN4CCOCC4)c3C)nc1-2` was “inactive”.
As for `CN1CCN(/[N+]([O-])=N/Oc2ccc([N+](=O)[O-])cc2[N+](=O)[O-])CC1`, the Potency entry is “inactive”.
The value for `O=C(CCc1ccccc1)Nc1ncc([N+](=O)[O-])s1` was 20 µM (active); that for `C=COC(=O)N1CCN(/[N+]([O-])=N/Oc2ccc([N+](=O)[O-])cc2[N+](=O)[O-])CC1` was “inactive”; that for `CN(Cc1cccc2ncccc12)C(=O)c1cnn(-c2nccc(-c3ccccc3F)n2)c1C1CC1` was “inactive”.
The value for `C=CCN(CC=C)S(=O)(=O)c1ccc(C(=O)Nc2sc3c(c2C(N)=O)CCCCC3)cc1` was 10 µM (active); that for `CCOc1ccc2c(c1)cc(CN(C(=O)CC)C1CCCCC1)c1nnnn12` was “inactive”.
The value for `COC(=O)C1CCCCN1Cc1ccc2c(c1)CN(Cc1cc(OC)c3c(c1)OCO3)CCO2` (stereo unspecified) was “inactive”.
Take `CSc1nsc(NC(=O)Nc2ccccc2)n1`: the Potency is 22.4 µM (active).
The value for `Cc1ccc(C(=O)Nc2cccc(-c3nc(CNC(=O)c4ccccc4-n4cccn4)c(C)o3)c2)s1` was “inactive”.
The value for `COc1ccccc1C(=O)N[C@@H]1c2ccccc2C2(CCN(C(=O)c3csnn3)CC2)[C@H]1OC` was “inactive”; that for `CCc1noc(C)c1C(=O)NCCN1Cc2cc(OC)ccc2OC(CC)C1` (stereo unspecified) was “inactive”; that for `O=C(CCN1Cc2ccccc2OC(c2ccccc2)C1)N[C@@H]1CS(=O)(=O)C[C@H]1O` (stereo partly specified) was “inactive”.
The value for `CS(=O)(=O)c1ccccc1C(=O)Nc1ccc2sccc2c1` was “inactive”.
Take `CCOC(=O)c1ccc(NC(=O)c2csc3c2CCCCC3)cc1`: the Potency entry was “inactive”.
`CN(C)C(=O)[C@@H]1C[C@@H](Sc2nc3ccccc3[nH]2)CN1Cc1ccc(Cl)cc1`: the Potency entry is “inactive”.
The value for `Oc1c(Br)cccc1/C=N/Nc1c(F)c(F)c(F)c(F)c1F` was 39.8 µM (active); that for `CCc1nc2cc(C(=O)NCC3CCS(=O)(=O)C3)cc(NC(=O)c3ccccc3OC)c2n1C` (stereo unspecified) was “inactive”; that for `COc1cc(OC)c(/C=C/c2ccnc3ccccc23)c(OC)c1` was “inactive”.
For `COc1cc(=O)n2c(c1C(=O)N(C)Cc1nccs1)CCN(Cc1ccc(Cl)cc1)CC2`, the Potency result was “inactive”.
The value for `COc1ccccc1CNc1cc(-c2ccccc2CN(C)C)ncn1` was “inactive”.
The value for `COc1ccccc1C(=O)N[C@@H]1c2ccccc2C2(CCN(Cc3nc(C(C)C)cs3)CC2)[C@H]1O` was “inactive”; that for `COc1cc2nc(N3CCCN(C)CC3)nc(NC(C)C)c2cc1OC` was “inactive”; that for `FC(F)(F)c1cccc(-c2cn[nH]c2C2CCCN(Cc3cccn3-c3ccccn3)C2)c1` (stereo unspecified) was “inactive”.
Take `O=C(CCCn1c(SCC(=O)c2ccc(F)cc2)nc2ccccc2c1=O)NCc1ccco1`: the Potency was 15.8 µM (active).
The value for `O=C(CN1Cc2ccccc2OC(c2ccccc2)C1)N1CCCCC1c1cccnc1` (stereo unspecified) was “inactive”; that for `COc1ccc(CN2CCC3(CCC(CNC(=O)c4ccco4)O3)CC2)cc1OC` (stereo unspecified) was “inactive”.
The value for `COc1cccc(CN2CCC3(CC2)c2ccccc2[C@@H](NC(=O)c2ccccc2OC)[C@@H]3O)c1` was “inactive”; that for `COC(=O)c1c(OCc2ccc(F)cc2)cc(=O)n2c1CCN(Cc1ccc3cccnc3c1)CC2` was “inactive”; that for `O=C(NNS(=O)(=O)c1ccc(F)cc1)c1ccc([N+](=O)[O-])cc1Cl` was “inactive”.
The value for `CC(C)c1cc(C(=O)N2CCOc3ccc(CN4CCC(Oc5cccnc5)CC4)cc3C2)n[nH]1` was “inactive”; that for `O=C(c1cc(C(F)(F)F)cc(C(F)(F)F)c1)N1CCC[C@@]2(CCN(c3ccccn3)C2)C1` was “inactive”; that for `Cc1ccc(-c2ccc(C(=O)N3CCc4nnc(CNC(=O)c5ccccc5)n4CC3)cc2)cc1` was “inactive”.
For the compound `COc1ccc(C(=O)N2CCC3(CC2)CCN(c2ccccn2)CC3)cc1`, the Potency entry is “inactive”.
The value for `N#Cc1ccc(C(=O)Nc2nc(-c3cccs3)c(C(=O)C(F)(F)F)s2)cc1` was 6.31 µM (active); that for `CCOc1ccc(S(=O)(=O)N2CCN(C(=S)NCC3CCCO3)CC2)cc1` (stereo unspecified) was “inactive”; that for `C[C@@H]1CN(Cc2ccc3c(c2)CN(Cc2ccc(Oc4ncccn4)cc2)CCO3)C[C@H](C)O1` was “inactive”.
In the case of `Cc1ccnc(SCC(=O)Nc2cccc(S(=O)(=O)N3CCOCC3)c2)n1`, the Potency result was “inactive”.
The value for `O=C1CCN(Cc2ccc(-c3ccccc3)cc2)CCN1Cc1ccccn1` was “inactive”.
The value for `CC(C)C(=O)NC(C)c1nnc2n1CCN(Cc1cccc3ncccc13)CC2` (stereo unspecified) was “inactive”; that for `O=C(CCc1ccccc1)Nc1ccc(NC(=O)C2CC2)nc1` was “inactive”; that for `O=c1c(CN2CCOc3ccc(CN4CCC(Oc5cccnc5)CC4)cc3C2)coc2ccccc12` was “inactive”.
The value for `N#C/C(=C/c1ccc(N2CCCCC2)o1)C(=O)NCCc1c[nH]c2ccccc12` was 11.2 µM (active); that for `Cc1cc(C2=NNC(=Nc3ccc(S(=O)(=O)N4CCOCC4)cc3)SC2)c(C)n1CC1CCCO1` (stereo unspecified) was 35.5 µM (active); that for `CCS(=O)(=O)Nc1cc(C(=O)N2C[C@@H](C)O[C@@H](C)C2)c2c(c1)nc(-c1ccccc1)n2C` was “inactive”.
On to `O=C(Nc1ccc([N+](=O)[O-])cc1)c1cnn2c1NC(=C1CC1)C=C2C(F)F`, for which the Potency result is “inactive”.
The value for `Cc1ccc(OCC(O)CN2CCN(CC(O)COc3ccc(C)cc3Cl)CC2)c(Cl)c1` (stereo unspecified) was 11.2 µM (active); that for `COc1ccc(CN(C)CCn2cc(C(=O)N3CCSCC3)nn2)cc1C` was “inactive”; that for `COCC(C)NC(=O)c1ccc(-n2nc(C(F)(F)F)cc2-c2cccs2)cc1` (stereo unspecified) was “inactive”.
The value for `CC(=O)Nc1cc(C(=O)N2CCc3c(Cl)cccc3C2)cc2ncn(CCc3ccccn3)c12` was “inactive”; that for `CCOC(=O)c1c(NC(=O)/C=C/c2ccc(OC)cc2)sc2c1CCC(C)C2` (stereo unspecified) was “inactive”.
The value for `COc1ccccc1C1CN(Cc2ccccc2O)Cc2ccccc2O1` (stereo unspecified) was “inactive”.
`Cc1cccc(CNC(=O)c2cnn(-c3nccc(-c4ccccc4F)n3)c2C2CC2)n1`: the Potency result was “inactive”.
The value for `CCC(=O)Nc1cccc(NC(=O)CSc2nnc(-c3ccc(NS(C)(=O)=O)cc3)n2C)c1` was “inactive”; that for `CC(C)Oc1cc(F)ccc1-c1cc(C(=O)Nc2ccc(F)cc2)[nH]n1` was “inactive”.
The value for `O=C(NCCN1CCOCC1)c1cnn(-c2nccc(-c3cccs3)n2)c1C1CC1` was “inactive”; that for `O=C(Nc1ccc(N2CCN(C(=O)c3ccccc3)CC2)c(Cl)c1)c1cccnc1` was “inactive”.
As to `OC(CBr)C[n+]1cccc2cc(Br)ccc21` (stereo unspecified), the Potency entry was “inactive”.
The value for `S=c1[nH]c(=S)c2n[nH]nc2[nH]1` was “inactive”; that for `O=S(=O)(NCCCN1CCOCC1)c1ccc(F)c(Cl)c1` was “inactive”.
The value for `Cc1ccc(S(=O)(=O)NCCN2CCOCC2)cc1C` was 14.1 µM (active).
For `COc1ccc(CN2CCOc3c(cc(-c4ncc(C(F)(F)F)cc4Cl)cc3OCC3CCCO3)C2)c(O)c1` (stereo unspecified), the Potency result was “inactive”.
For `CCN1CC=C2C(C#N)=C(N)C(C#N)(C#N)[C@H](c3ccoc3)[C@H]2C1`, the Potency is 39.8 µM (active).
The value for `COCCN1CCN(C(=O)c2sc3ncnc(NCC4CCCO4)c3c2C)CC1` (stereo unspecified) was “inactive”; that for `C=C[C@](C)(O)CCC1C(=C)CCC2[C@@](C)(CO)CCC[C@@]12C` (stereo partly specified) was “inactive”; that for `CN1CCN(c2ncc3nc(-c4ccc(Cl)cc4)c(=O)n(-c4ccccc4)c3n2)CC1` was “inactive”.
The value for `CCOc1ccc2nc(N3CCCN(CCCn4cccn4)CC3)nc(C)c2c1` was “inactive”; that for `COc1ccccc1C1CN(CCNC(=O)C2=CCCC2)Cc2ccccc2O1` (stereo unspecified) was “inactive”.
The value for `COC(=O)c1ccccc1C(=O)NCc1nc(N2CCCC2)c2cccc(C)c2n1` was “inactive”.
In the case of `CCC1(C2CCN(Cc3cccnc3)CC2)NC(=O)N(CC2COc3ccccc3O2)C1=O` (stereo unspecified), the Potency result was “inactive”.
The value for `O=C(c1cccnc1)N1CCN(S(=O)(=O)c2cccs2)CC1` was “inactive”; that for `O=C(Nc1ccccc1C(F)(F)F)c1nc(S(=O)(=O)Cc2ccccc2F)ncc1Cl` was “inactive”.
Consider `Cc1ccc(C)c(NC(=S)NCC(c2cccnc2)N2CCOCC2)c1` (stereo unspecified), for which the Potency result is “inactive”.
Turning to `COc1ccc(-n2c(CNC(=O)c3cc(C(F)(F)F)ccc3Cl)nnc2SC)cc1`, the Potency entry was “inactive”.
Regarding `CC(=O)Nc1ccccc1-c1nc(CNC(=O)c2ccc(Cl)cc2)c(C)o1`, the Potency entry was “inactive”.
The value for `Cc1c(S(=O)(=O)O)oc2c1C(=O)C(=O)c1c-2ccc2c1CCCC2(C)C` was “inactive”; that for `Cc1cnc(C(=O)N2CCOc3ccc(CN4CCCC(C(=O)c5cccnc5)C4)cc3C2)[nH]1` (stereo unspecified) was “inactive”; that for `O=C(NCc1cc(C(F)(F)F)cc(C(F)(F)F)c1)C1CC(c2cccc(F)c2)=NO1` (stereo unspecified) was “inactive”.
The value for `Cn1nccc1C(=O)NCC1CCC2(CCN(Cc3c(O)ccc4ccccc34)CC2)O1` (stereo unspecified) was “inactive”.
The value for `COc1ccccc1CNC(=O)C1CCN(C(=O)[C@@H]2Cc3ccccc3CN2)CC1` was “inactive”.
For the compound `COc1cc(=O)n2c(c1C(=O)NCc1ccco1)CCN(Cc1ccccc1)CC2`, the Potency result is “inactive”.
The value for `C=C1C=C(C)n2ncc(C(=O)Nc3ccccc3O)c2N1` was “inactive”.
The value for `CCCCOc1ccc(C(=O)NO)cc1` was “inactive”; that for `COc1ccccc1CNc1ncncc1-c1cccnc1` was “inactive”; that for `COc1ccc(S(=O)(=O)N2CCC(C(=O)NCc3ccco3)CC2)cc1C` was “inactive”.
As for `O=[N+]([O-])c1ccc(NS(=O)(=O)c2ccccc2)c(Cl)c1`, the Potency was 39.8 µM (active).
In the case of `CC(/C=C/c1ccco1)=N/NC(=O)C1COc2ccccc2O1` (stereo unspecified), the Potency entry was “inactive”.
The value for `O=C(Nc1nnc(S(=O)(=O)N2CCOCC2)s1)c1cccc(Br)c1` was “inactive”; that for `CCCc1cc(=S)n2c([nH]c3ccccc32)c1C#N` was 28.2 µM (active); that for `COCCn1c(=O)c(-c2ccc(OC)cc2)nc2cnc(Oc3cccc(Cl)c3)nc21` was “inactive”.
The value for `O=C(CSc1nc2ccccc2c(=O)n1CCCO)NC1CC1` was “inactive”.
For `Cc1oc(-c2cccc(NC(=O)c3ccccc3)c2)nc1CNC(=O)c1cnc2ccccn2c1=O`, the Potency result is “inactive”.
Consider `COCCCNC(=O)/C(C#N)=C/c1c(N2CCCCCC2)nc2ccccn2c1=O`, for which the Potency entry is “inactive”.
The value for `CC(C)(C)C1CCC(NC(=O)c2cnn3c2NC(=C2CC2)C=C3C(F)F)CC1` (stereo unspecified) was “inactive”.
